HPGD block = HPGD (human) dehydrogenase inhibition; purified HPGD, NADH fluorescence kinetic, PGE2 substrate; P15428; actives 4.3% (n = 150,000); Potency, µM, most hits filed as inhibitors
Target sequence (P15428 whole entry, looked up): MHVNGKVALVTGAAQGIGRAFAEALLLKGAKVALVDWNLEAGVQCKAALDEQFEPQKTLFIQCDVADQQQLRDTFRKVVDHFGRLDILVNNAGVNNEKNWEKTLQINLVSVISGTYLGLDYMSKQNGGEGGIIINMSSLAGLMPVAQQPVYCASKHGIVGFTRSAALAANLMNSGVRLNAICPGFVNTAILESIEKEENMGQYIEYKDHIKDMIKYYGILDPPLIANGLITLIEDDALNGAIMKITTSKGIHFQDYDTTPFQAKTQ
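NADH formation kinetics: reaction with 30 uM PGE2 and 1 mM NAD+ (final), 20 nM enzyme, Tris-HCl pH 8 with Tween 20, after 15 min compound preincubation at room temperature. Fluorescence change, last versus first of five reads.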
IMPase inh = IMPase inhibition in cells; P97697; CHO-M1 cells, IP1 accumulation, HTRF TR-FRET ratio; inhibition (IP1 accumulation), % at 46.1 µM; 120,000 tested, under 10 active; active = well fitted curve in the direction sought with a large enough effect in the signal ratio, not every such curve was filed as active; inconclusive = small, poorly fitted or top-dose-only effect, or a change in a side signal; inactive = no such curve, though single readings can be large or run the other way; the % refers to the signal ratio;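 note: cells stimulated with carbachol in lithium chloride buffer; higher means more IMPase inhibition seen as more IP1 and lower FRET ratio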
Target sequence (P97697 whole entry, looked up): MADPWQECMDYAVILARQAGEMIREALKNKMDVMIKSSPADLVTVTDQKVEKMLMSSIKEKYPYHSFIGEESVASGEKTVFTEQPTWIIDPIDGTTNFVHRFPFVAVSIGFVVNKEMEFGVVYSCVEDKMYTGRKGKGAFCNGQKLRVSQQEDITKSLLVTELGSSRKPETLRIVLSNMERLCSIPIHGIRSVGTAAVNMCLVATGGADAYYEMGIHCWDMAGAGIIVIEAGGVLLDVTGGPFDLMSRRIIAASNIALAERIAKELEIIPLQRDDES
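The IP-One HTRF competitive assay in carbachol-stimulated CHO-M1 cells quantifies cellular IP1. Compounds spanned up to 46 uM final, and activity is expressed as AC50 from concentration-response fits of the ratio and donor data.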
ALDH1A1 inh = inhibitors of human aldehyde dehydrogenase 1A1; P00352; Purified ALDH1A1, NADH fluorescence, propionaldehyde substrate; Potency, µM (titrated, usually from 75.3 µM), most hits filed as inhibitors; actives 7.3% (n = 220,000)
Numbers stand for hits; i = inactive; ? = inconclusive; nt = no result shown; [ ] = another dose, or the depositor's remark. A selection: hits, their analogues and other compounds. The true share with any hit is near 9%. Unless noted, calls come from the whole dose curve; as a rule, active = well fitted inhibition curve with a large enough effect (not every such curve was filed as active); inconclusive = small, poorly fitted or top-dose-only effect, or another doubt; inactive = no such curve, though single readings can be large or run the other way.

SMILES	HPGD block	IMPase inh	ALDH1A1 inh
CN(C)C(=O)c1c(NC(=O)c2ccco2)sc2c1CCCCC2	i	i	?
CN(CC(=O)NCc1cccc(F)c1)C(=O)c1ccco1	i	i	i
S=c1nc(C2CCCCC2)[nH]c2ccccc12	nt	nt	i
COc1ccccc1-n1nnnc1SCC(=O)Nc1ccccn1	i	i	0.631µM
O=C(CCCn1c(=O)[nH]c2cc(Cl)ccc2c1=O)NC1CCCCCCC1	i	i	i
N=C1S/C(=C\c2ccc(-c3cccc(Cl)c3)o2)C(=O)N1c1nccs1	?	i	i
COc1ccc(-n2nnnc2SCC(=O)Nc2ccccc2N2CCOCC2)cc1OC	nt	nt	i
O=C(CSc1nc(-c2ccc(F)cc2)cs1)N1CCN(C(=O)c2ccco2)CC1	?	i	14µM
Cc1nn(-c2ccccc2)c(Cl)c1/C=N/Nc1ccc(Cl)c(C(=O)O)c1	?	nt	i
Cc1ccc(OCc2ccc(C(=O)NCc3cccnc3)cc2)cc1C	nt	nt	i
Cc1cccc(NC(NC(=O)c2ccccc2[N+](=O)[O-])C(Cl)(Cl)Cl)c1 (stereo not given)	i	nt	i
Cc1cc(C(=O)Nc2sc3c(c2C#N)CCCCC3)cs1	?	i	?
Cc1ccc(/C=C2/C(=O)N=C(N)N2C)s1	i	nt	i
O=C(C1CCN(S(=O)(=O)N2CCC3(CC2)OCCO3)CC1)N1CCOCC1	i	i	i
O=C1OC(c2ccccc2)=C/C1=C/N1CCOCC1	i	i	7.94µM
Cc1ccc(OCCCN2C(=O)C(=O)c3cccc(C)c32)cc1	18µM	i	0.071µM
Cc1nc2ccccc2n1CC(O)COC1CCCCC1 (stereo not given)	i	i	?
O=C(COC(=O)CNC(=O)c1ccc(-c2ccccc2)cc1)NCc1ccco1	nt	nt	i
Cn1c(Cc2ccccc2)nnc1SCC(=O)c1ccc(Br)s1	28µM	i	14µM
O=C(c1ccccc1)N1CCN(C(=O)c2ccccc2)CC1	i	i	i
CC(=O)N1CCC(=NNc2nc3ccccc3s2)CC1	nt	nt	i
N#CCN1C(=O)C2CCCN2c2ccc(S(=O)(=O)N3CCOCC3)cc21 (stereo not given)	nt	nt	10µM
CC(=O)c1ccc(Sc2ccc(C(C)=O)cc2)cc1	18µM	nt	i
COC(=O)c1sccc1NC(=O)COc1ccc(F)cc1Cl	nt	nt	i
CCCCn1c(N)c(N(CC)C(=O)CSc2nnnn2-c2cc(C)ccc2C)c(=O)[nH]c1=O	nt	nt	11.2µM
SMILES	HPGD block	IMPase inh	ALDH1A1 inh
Cc1ccc(-n2c(=O)c3ccc(C(=O)NCc4ccco4)cc3n(CC(=O)Nc3ccc(C)c(F)c3)c2=O)cc1	nt	i	nt
CC(=O)c1ccc(N2CCN(C(=O)c3cc4c(s3)CCCC4)CC2)cc1	nt	nt	22.4µM
O=C(O)C(=O)/C=C(\O)c1ccc(Br)cc1	i	nt	i[13.5 µM]
CCOCCCn1c(=N)c(C(=O)NC2CCCC2)cc2c(=O)n3cccc(C)c3nc21	nt	i	nt
Cc1ccccc1OCC(=O)N/N=C1\SCC(=O)N1Cc1ccccc1	i	nt	i
O=C(Nc1nnc(SCc2ccc(Cl)cc2)s1)C1CCCO1 (stereo not given)	i	i	i
COC(=O)C1=C(C(=O)OC)[C@@H]2N(C)c3ccc(OC)cc3[C@@]23C[C@@H](C(=O)OC)N(C(C)=O)C3=N1	i	nt	i[13.5 µM]
Cc1ccc2nc(SC(C(=O)c3ccccc3)c3ccccc3)nc(C)c2c1 (stereo not given)	i	nt	?
Cc1cc(C(=O)CSC(C)c2nc3ccccc3c(=O)[nH]2)c(C)n1C (stereo not given)	i	i	i
O=C1c2cccc3cccc(c23)C(=O)N1Nc1ccccc1	nt	nt	25µM
CCN(CC)S(=O)(=O)c1ccc(OC)c(NC(=O)c2cc([N+](=O)[O-])ccc2Cl)c1	i	i	?
COc1cc(/C=C/C(=O)Nc2cc(S(=O)(=O)N3CCOCC3)ccc2N2CCCC2)cc(OC)c1OC	nt	nt	11µM
COc1ccc(C2C(C(=O)/C=C/c3ccco3)=C(O)C(=O)N2CCN2CCOCC2)cc1 (stereo not given)	nt	nt	20µM
COc1ccc(-c2onc3ccc(Cl)cc23)cc1	?	i	20µM
COc1ccc(C(=O)N2CCC3(CC2)CN(C(=O)NC(C)C)C3)cc1	i	nt	i
CN1CCC/C1=C1/C(=O)N(c2ccccc2)N=C1NC(=O)Nc1cccc(Cl)c1	nt	nt	i
COCCN1C(=O)c2ccc(C(=O)Nc3nccs3)cc2C1=O	i	i	?
O=c1cc(N2CCc3ccccc32)[nH]c(=O)n1-c1ccc(Cl)cc1	nt	nt	i
CCCCc1nc2c(c3c1C[C@H](C)OC3)CN(C(=O)Nc1cccc(C#N)c1)CC2	i	nt	i[13.5 µM]
COc1ccc(C(=O)c2ccc(CC(=O)O)s2)cc1	nt	nt	i
O=C(/C=C/c1c(Cl)nc2ccccn12)N1CCCCC1	nt	nt	11µM
CC1CCN(S(=O)(=O)c2ccc(N=NC3=C(O)CC(C)(C)CC3=O)cc2)CC1	i	nt	?
C=CCn1c(SCC(=O)NC2CCCCC2)nnc1-c1sc(N)nc1C	i	i	i
CCOC(=O)CN1C=C(c2ccc3ccccc3n2)C(C[N+](=O)[O-])c2ccccc21 (stereo not given)	i	i	i
CCn1c(SCc2ccccc2Cl)nc2nc3c(cc2c1=O)CCCC3	i	nt	15.8µM
SMILES	HPGD block	IMPase inh	ALDH1A1 inh
Cn1cccc1C(=O)N1CCC2(CCN(C(=O)Nc3cccc(C#N)c3)CC2)CC1	i	nt	i
CCc1cc2c3c(c(=O)oc2cc1O)CCCC3	?	i	?
COc1ccc(C)cc1N1C(=N)/C(=C2/Nc3ccccc3S2)C(c2ccccc2)C1=O (stereo not given)	i	nt	?
NC1=NC(=O)/C(=C/c2cn(CCC(=O)O)nc2-c2ccc(Cl)cc2)S1	13µM	i	i
CCCCCC(=O)N1CCN(CCN=CC2=C(O)CC(c3ccc(OC)c(OC)c3)CC2=O)CC1 (stereo not given)	i	i	22.4µM
O=C(Nc1ccc2c(c1)OCCO2)C1CCN(C(=O)c2ccccc2)CC1	i	i	14µM
Cc1[nH]n(C(N)=S)c(=O)c1C(c1ccccc1)C(C#N)C#N (stereo not given)	i	i	32µM
COc1ccc(CCC(=O)c2c(O)cc(O[C@@H]3O[C@H](CO)[C@@H](O)[C@H](O)[C@H]3O[C@@H]3O[C@@H](C)[C@H](O)[C@@H](O)[C@H]3O)cc2O)cc1O	i	nt	?
O=C(c1ccco1)N1CCN(C(=O)C(c2ccccc2)c2ccccc2)CC1	i	i[0.0738 µM]	i
Cc1cc(C)c(S(=O)(=O)N2CCN(C)CC2)c(C)c1	i	i	i
CN1CCN(Cc2nc3ccccc3c(=O)n2Cc2nc(-c3ccc([N+](=O)[O-])cc3)cs2)CC1	nt	i	13µM
COCc1cc(C)nc(SCC[N+](C)(C)CC(=O)c2ccc(Br)cc2)c1C#N	nt	nt	7.94µM
O=C(NC(=S)NCc1cccnc1)c1ccccc1	i	nt	i
Cc1ccc(NC(C)c2cc(Cl)ccc2O)cc1 (stereo not given)	?	i	?
Cc1ccc(Cl)c2c1NC(=O)C2(O)CC(=O)c1ccc(F)cc1 (stereo not given)	i	i	i
CC1CCc2sc(C(=O)N=Nc3c(O)[nH]c4ccccc34)cc2C1 (stereo not given)	i	i	i
CC(=O)Nc1ccc(Nc2ccc3nonc3c2[N+](=O)[O-])cc1	nt	nt	22µM
CC/C(=N\NC(=O)c1cc(C)nc2ccccc12)c1ccc(C)s1	i	nt	i
O=C1CCC(/C=C/c2ccccc2)=NN1Cc1ccc(F)cc1	nt	nt	i
CC1(C)CC(=O)C=C(Nc2ccc(Br)cn2)C1	i	i	?
O=C(c1cc(-c2ccccc2O)on1)N1CCc2ccccc2C1	?	i	?
